# From PubChem BioAssay
# Shown is part of a subset that was picked to be rich in hits.
# HIV RNase H inh-1: inhibitors of HIV-1 reverse transcriptase RNase H. inhibition, % at 10 µM. 65,000 tested, 1.9% active. P04585. AID 565. RT-RNase H RNA/DNA duplex cleavage, fluorescence; in the data active = inhibition above about 50%
# HIV RNase H inh-2: confirmation of HIV-1 reverse transcriptase RNase H inhibitors; shares compounds with HIV RNase H inh-1; Recombinant RT RNase H, fluorescent RNA/DNA duplex cleavage; AID 651; inhibition, % at 10 µM; 1,000 tested, 39% active; in the data active = inhibition above about 48%; inconclusive = no clear call, values can overlap the other calls
# Active calls of the source: *; ? = inconclusive.
SMILES,HIV RNase H inh-1,others
CCOC(=O)c1c(C)oc2c1c(C=NCc1ccccn1)c(O)c1ccccc12,-42.9,
COC(=O)c1ccsc1NC(=O)C1=COCCO1,-24.0,
O=C(NCc1ccco1)c1cc2nc(-c3ccc4c(c3)OCO4)cc(C(F)(F)F)n2n1,15.7,
COCCn1c(C)cc(C(=O)CSc2nc(C)cc(C)c2C#N)c1C,-60.7,
O=C(CN1CCCCC1)Nc1cccc(Br)c1,-23.9,
COCc1cc(C)c2c(N)c(C#N)sc2n1,-6.0,
O=C(CN1CCOCC1)NCC12CC3CC(CC(C3)C1)C2,-18.1,
COc1ccc(CCNC(=O)c2c(O)c3cccc4c3n(c2=O)CC4)cc1,83.5*,HIV RNase H inh-2=67.2*
O=C1CC(N2CCN(Cc3ccccc3)CC2)C(=O)N1c1ccccc1 (centres undefined),12.5,
N#CC1=C(N)N2C(=C(C#N)C13CCCCC3)SC1CCCCC12O (centres undefined),-2.2,
COc1ccc(N2C(=O)C(Cl)=C(N3CCN(Cc4ccccc4)CC3)C2=O)cc1,89.8*,HIV RNase H inh-2=23.7
COc1ccccc1-c1c(C#N)c(SCC(=O)N2CCCC2)nc(C)c1C(N)=O,65.1*,HIV RNase H inh-2=-1.7
CCCOc1ccc2[nH]cc(C(=O)O)c(=O)c2c1,-2.3,
Cc1sc(-n2c(C)cc(/C=N/n3cnnc3)c2C)c(C#N)c1C,78.2*,HIV RNase H inh-2=69.4*
Cc1cc(=O)[nH]c(SCC(=O)C23CC4CC(CC(C4)C2)C3)c1C#N,61.4*,HIV RNase H inh-2=12.3
CCc1nnc2sc(-c3ccc(NC(=O)c4ccco4)cc3)nn12,-0.2,
O=C(Nc1ccc(N2CCCC2)c(Cl)c1)c1ccco1,-1.0,
O=C(NCc1ccco1)c1cccc2ccccc12,-3.7,
O=C(CSc1nnnn1C1CCCCC1)Nc1nc2c(s1)CCCC2,-2.3,
CC1CC(C)CN(c2nc3c(c(=O)n(C)c(=O)n3C)n2CCSc2nc3ccccc3o2)C1 (centres undefined),-3.3,
CCSc1nnc(NC(=O)c2cc3c(s2)CCCC3)s1,11.4,
Cc1ccccc1NC(=O)CSc1nc2c(c(-c3ccco3)c1C#N)CCCC2,58.6*,HIV RNase H inh-2=72.6*
CCOC(=O)N1CCN(C(=O)c2cnn3c(C(F)F)cc(-c4ccc(C)cc4)nc23)CC1,-10.3,
COc1ccccc1-c1nc2s/c(=C\c3cccs3)c(=O)n2n1,-0.9,
NC1CCCCC1N=Cc1c(O)n(Cc2ccc(F)cc2)c(=O)[nH]c1=O (centres undefined),-2.5,
SMILES,HIV RNase H inh-1,others
COc1ccc(Cn2nnnc2C(c2cccs2)N2CCN(c3ccccc3)CC2)cc1 (centres undefined),8.9,
Cc1nc2cc(F)ccc2n1C1CCN(S(=O)(=O)c2ccccc2)CC1,-1.4,
Cc1ccc(NC2c3ncccc3C(=O)N2c2ccccc2C)cc1C (centres undefined),56.2*,HIV RNase H inh-2=11.0
NC(=O)c1c(N)sc2c1CCCC2,35.4,
CCCCn1c(=O)c(C(=O)NCc2ccncc2)c(O)c2ccccc21,8.0,
CC1(C)CC(=O)C2=C(C1)N(Cc1ccco1)C(=O)C2(O)C(F)(F)F (centres undefined),3.8,
COC(=O)c1oc2ccc(Br)cc2c1NC(=O)CN1CCN(C)CC1,-4.3,
Cc1cccc(OCCSc2cc(C)nc(N)n2)c1,-42.9,
CCN1CCCC1CNC(=O)c1cc(NC(C)=O)c(N(C)C)cc1OC (centres undefined),-2.4,
O=C1CC(c2ccco2)Cc2nc(Nc3nc(-c4ccccc4)c4ccccc4n3)ncc21 (centres undefined),73.5*,HIV RNase H inh-2=66.3*
COc1ccc(C2=NOC3(CC(=O)N(c4ccc(C)cc4)C3=O)C2)c(OC)c1 (centres undefined),-6.6,
O=C1CCCc2c1cc(C(=O)NCc1ccco1)c(=O)n2-c1ccc(Cl)cc1,0.3,
O=C1CC(N2CCOCC2)C(=O)N1c1cccc(Cl)c1 (centres undefined),5.6,
Cc1ccc(NC(=O)CCNS(=O)(=O)c2cccc3nonc23)cc1,-18.2,
O=C(c1cccc(S(=O)(=O)N2CCCC2)c1)c1nnc(-c2ccncc2)o1,6.2,
Cc1ccc(NC(=O)COc2ccc(/C(N)=N/O)cc2)cc1C,-8.9,
CCCn1nnnc1SCC(=O)c1ccc2c(c1)OCCO2,-3.5,
O=C(c1cnn(-c2ccccc2)c1-n1cccc1)N1CCN(C2CCCCC2)CC1,-2.1,
O=C1CC(Sc2ncccn2)C(=O)N1c1ccccc1C(F)(F)F (centres undefined),70.5*,HIV RNase H inh-2=-0.5
CCOC(=O)N1CCC(N2Cc3cccc(C(=O)NCc4ccc(OC)cc4)c3C2=O)CC1,73.2*,HIV RNase H inh-2=44.5
Nn1c(SCc2nc3ccccn3c2Br)nnc1-c1cccnc1,-3.2,
O=C1NCCN1Cc1cccc(Cl)c1,-19.8,
CC(=O)c1cccc(NC(=O)CCS(=O)(=O)c2cccc3nonc23)c1,-2.4,
c1ccc(-c2nc(Sc3ncnc4c3cnn4-c3ccccc3)n[nH]2)cc1,-3.9,
COc1cc(C)c(CNc2ccc(OC)c(OC)c2)cc1C,-24.1,
SMILES,HIV RNase H inh-1,others
CC(C)OC(=O)c1nnn(-c2nonc2N)c1CN1CCCCCC1,-5.9,
Cc1nc(SCCCSc2n[nH]c(C)n2)n[nH]1,-13.3,
CC1=C(C(=O)NCc2ccccn2)C2(CCC(C)CC2)OC1=O (centres undefined),-4.8,
CCOC(=O)N1CCc2c(sc3c2C(=O)NC(c2ccccc2)N3)C1 (centres undefined),1.9,
CCC(OC(=O)CC1Sc2ccccc2NC1=O)C(=O)NCC1CCCO1 (centres undefined),-6.7,
CCc1c(C)sc(NC(=O)c2cc(C)no2)c1C#N,60.1*,HIV RNase H inh-2=11.8
CCCCC[C@H](O)/C=C/[C@H]1C=CC(=O)[C@@H]1C/C=C\CCCC(=O)O,77.2*,HIV RNase H inh-2=66.9*
CCOC(=O)c1ccccc1NS(=O)(=O)c1ccc(S(=O)(=O)N2CCCC2)cc1,-9.2,
COc1ccc(C2=NCC(CSc3nccc(=O)[nH]3)S2)cc1 (centres undefined),-7.2,
Cn1c(-c2ccc3c(c2)OCO3)cnc1NCc1ccccc1,-5.3,
N#Cc1c(N)sc(=S)c2c1CCCCC2,57.9*,HIV RNase H inh-2=9.1
CC(C)CNC(=O)c1c(N)n(/N=C/c2cccnc2)c2nc3ccccc3nc12,5.3,
O=c1[nH]c2cc3c(cc2cc1CN(Cc1ccccc1)Cc1nnnn1Cc1ccco1)OCCO3,21.4,
CC(C)c1[nH]nc2c1C(Cc1ccccc1)C(C#N)=C(N)O2 (centres undefined),-9.1,
Nc1sc2c(c1C(=O)NC1CCS(=O)(=O)C1)CCCC2 (centres undefined),65.9*,HIV RNase H inh-2=26.5
Cn1c(=O)cc(OCC(=O)Nc2ccccn2)c2ccccc21,-9.7,
NC(=O)CSc1nc(-c2ccccc2Cl)ns1,-11.2,
CSCCC(NC(=O)c1ccccc1)C(=O)NCc1ccco1 (centres undefined),-0.1,
CCCCn1c(SCC2CCCCO2)nc2cc(S(N)(=O)=O)ccc21 (centres undefined),-4.9,
COc1ccc(-c2c(C)oc3cc(O)cc(O)c3c2=O)cc1OC,-15.4,
O=C(C1CCCN(c2ncccn2)C1)N1CCc2ccccc21 (centres undefined),0.7,
CCn1c(C)nc2cc(S(=O)(=O)N3CCCCC3)ccc21,-23.4,
CCc1ccc(CCC(=O)Nc2sc3c(c2C#N)CCCC3)o1,43.1,
